Laboratory results published in PubChem BioAssay AID743320 (Broad Institute, 2014).
Potency and affinity values are given separately. Active and inactive are the calls of the source.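 How the source made its calls: active means signal drop whose fitted half-maximal potency is at most twice the top valid dose tested; inconclusive means flat curve inhibiting 30 to 70 percent, or a poor fit; inactive means the rest.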

Each compound was assayed against Endoplasmic reticulum aminopeptidase 2 (Homo sapiens) (UniProt Q6P179) (assay: ERAP2 aminopeptidase inhibitors, dose response, selectivity assay for selective ERAP1 modulator project, biochemical, fluorescence plate reader, cherry-picked, set 2 (AID 743320)). Conditions: recombinant ERAP2, Arg-AMC fluorescence, 1 h; series mostly up to 11 µM.
Endoplasmic reticulum aminopeptidase 2 (Homo sapiens), sequence (Q6P179 whole entry, looked up): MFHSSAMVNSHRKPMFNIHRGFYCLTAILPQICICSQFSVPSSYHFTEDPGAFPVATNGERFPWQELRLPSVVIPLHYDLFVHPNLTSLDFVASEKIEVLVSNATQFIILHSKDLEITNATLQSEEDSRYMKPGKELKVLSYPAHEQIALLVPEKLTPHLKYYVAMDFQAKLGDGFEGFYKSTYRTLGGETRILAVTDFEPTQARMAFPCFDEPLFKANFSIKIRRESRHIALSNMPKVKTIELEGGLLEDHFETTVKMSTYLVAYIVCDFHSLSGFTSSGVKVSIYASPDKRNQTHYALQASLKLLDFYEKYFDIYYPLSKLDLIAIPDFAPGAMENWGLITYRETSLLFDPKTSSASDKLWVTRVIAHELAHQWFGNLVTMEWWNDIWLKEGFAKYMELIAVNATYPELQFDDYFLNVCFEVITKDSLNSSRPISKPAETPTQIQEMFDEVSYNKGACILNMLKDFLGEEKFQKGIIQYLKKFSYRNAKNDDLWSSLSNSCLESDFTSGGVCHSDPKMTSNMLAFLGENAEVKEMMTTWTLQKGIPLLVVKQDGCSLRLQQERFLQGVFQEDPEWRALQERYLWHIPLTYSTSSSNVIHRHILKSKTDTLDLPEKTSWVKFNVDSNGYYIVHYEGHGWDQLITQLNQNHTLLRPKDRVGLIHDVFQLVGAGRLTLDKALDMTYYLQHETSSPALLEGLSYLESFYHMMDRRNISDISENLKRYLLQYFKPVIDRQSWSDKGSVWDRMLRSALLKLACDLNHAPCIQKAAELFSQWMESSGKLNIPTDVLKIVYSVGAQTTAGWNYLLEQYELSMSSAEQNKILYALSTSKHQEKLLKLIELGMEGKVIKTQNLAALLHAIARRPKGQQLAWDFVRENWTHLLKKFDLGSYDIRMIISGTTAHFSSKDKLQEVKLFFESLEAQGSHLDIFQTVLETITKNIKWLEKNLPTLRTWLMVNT

outcome, inactive:
COc1ccc(NC(=O)Nc2ccc3c(c2)C(=O)N([C@H](C)CO)C[C@@H](C)[C@H](CN(C)Cc2ccc(C(=O)O)cc2)OCCCC[C@@H](C)O3)cc1, O=C(O)c1cccc(NC(=O)c2ccccc2NC(=O)c2cccc([N+](=O)[O-])c2)c1, O=C(C[C@H]1CC[C@@H]2[C@H](COC[C@@H](O)CN2C(=O)Nc2cccc(Cl)c2)O1)N1CCCCC1, O=C(C[C@@H]1CC[C@@H]2[C@H](COC[C@H](O)CN2C(=O)Nc2cccc(Cl)c2)O1)N1CCCCC1, C[C@@H]1CCCCO[C@@H](CN(C)S(C)(=O)=O)[C@@H](C)CN([C@@H](C)CO)C(=O)c2cc(NS(=O)(=O)c3ccc(Cl)cc3)ccc2O1, COc1ccc(S(=O)(=O)N(C)C[C@@H]2Oc3ncccc3C(=O)N([C@H](C)CO)C[C@@H]2C)cc1, C[C@@H]1CCCCO[C@H](CN(C)Cc2ccc(C(=O)O)cc2)[C@@H](C)CN([C@H](C)CO)C(=O)c2cc(NC(=O)Nc3ccc(C(F)(F)F)cc3)ccc2O1, C[C@@H]1CCCCO[C@H](CN(C)C)[C@H](C)CN([C@H](C)CO)C(=O)c2cc(NS(=O)(=O)c3ccc(Cl)cc3)ccc2O1, C[C@H](CO)N1C[C@H](C)[C@H](CN(C)Cc2ccc(C(=O)O)cc2)Oc2c(NC(=O)Nc3ccccc3)cccc2C1=O, CCCN(C)C[C@@H]1OCCCC[C@@H](C)Oc2ccc(NS(=O)(=O)c3ccc(C)cc3)cc2C(=O)N([C@H](C)CO)C[C@@H]1C, C[C@@H]1CCCCO[C@H](CN(C)Cc2ccccc2)[C@H](C)CN([C@H](C)CO)C(=O)c2cc(NS(=O)(=O)c3ccccc3)ccc2O1, Cc1noc(C)c1NC(=O)N(C)C[C@@H]1Oc2c(NC(=O)Nc3ccccc3)cccc2C(=O)N([C@H](C)CO)C[C@@H]1C, CNC[C@H]1OCCCC[C@@H](C)Oc2ccc(NS(=O)(=O)c3ccc(C)cc3)cc2C(=O)N([C@@H](C)CO)C[C@H]1C, Cc1noc(C)c1NC(=O)Nc1ccc2c(c1)C(=O)N([C@H](C)CO)C[C@@H](C)[C@@H](CN(C)Cc1ccc(C(F)(F)F)cc1)OCCCC[C@@H](C)O2, CCCNC(=O)C[C@H]1CC[C@@H]2[C@H](COC[C@H](O)CN2C(=O)Nc2cccc(Cl)c2)O1, C[C@@H]1CCCCO[C@@H](CN(C)C)[C@@H](C)CN([C@@H](C)CO)C(=O)c2cc(NS(=O)(=O)c3ccc(Cl)cc3)ccc2O1, CCCN(C)C[C@@H]1OCCCC[C@@H](C)Oc2ccc(NS(=O)(=O)c3ccc(F)cc3)cc2C(=O)N([C@H](C)CO)C[C@@H]1C
